CYP2C19 act: activators of human cytochrome P450 2C19; AID 1025; P33261; recombinant CYP2C19, luciferin-H EGE luminescence; hits give high values; 0 = fully inhibited enzyme, 1 = untreated enzyme; 96,000 tested, under 10 active; activation factor at 5 µM;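 active = activation factor of at least 2 at 5 µM in the primary screen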
Target sequence (P33261 whole entry, looked up): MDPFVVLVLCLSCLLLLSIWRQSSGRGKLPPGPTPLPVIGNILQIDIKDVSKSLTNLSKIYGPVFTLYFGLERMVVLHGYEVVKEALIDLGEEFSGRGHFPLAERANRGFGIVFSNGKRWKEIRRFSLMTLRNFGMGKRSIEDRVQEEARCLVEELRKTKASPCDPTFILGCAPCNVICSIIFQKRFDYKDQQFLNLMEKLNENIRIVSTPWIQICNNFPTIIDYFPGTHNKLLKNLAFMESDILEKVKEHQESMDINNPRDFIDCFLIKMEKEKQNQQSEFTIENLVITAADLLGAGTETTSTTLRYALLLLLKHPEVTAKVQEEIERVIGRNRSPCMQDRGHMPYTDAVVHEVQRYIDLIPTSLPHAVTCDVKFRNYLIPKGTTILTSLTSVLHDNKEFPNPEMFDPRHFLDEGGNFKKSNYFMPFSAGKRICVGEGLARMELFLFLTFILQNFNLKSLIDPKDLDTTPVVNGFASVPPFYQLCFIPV
Cav32 inh: inhibitors of human Cav3.2 T-type calcium channel; O95180; Cav3.2-expressing cells, Fluo-4 calcium fluorescence FDSS; hits give low values; B-score at 10 µM; hit rate 4% among 100,000;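 active = single-dose well whose peak fluorescence ratio is a statistical outlier from its plate by either plate-standardised score or position-corrected B-score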
CYP2C9 act: CYP2C9 (human) activation | P11712 | hit rate 1.4% among 96,000 | AID 1024 | activation factor at 5 µM | recombinant CYP2C9, luciferin-H conversion, luminescence; hits give high values; factor 1 = untreated enzyme, 0 = blocked;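 active = activation factor of 2 or more for CYP2C9 at a 5 µM dose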
CYP2C9 inh: human CYP2C9 inhibition; P11712; CYP2C9 Supersomes, luciferin-H conversion, luminescence; inhibition, % at 5 µM; hit rate 20% among 96,000; AID 777;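 active = blocking of liver enzyme CYP2C9 beyond about 50% at 5 µM, limit read from the data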
CYP2C19 inh: blocks human cytochrome P450 2C19; P33261; CYP2C19 Supersomes, luciferin-H EGE luminescence, 30 min; inhibition, % at 5 µM; hit rate 21% among 96,000;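 active = CYP2C19 inhibition above a set limit at 5 µM in the primary screen, cut at about 50% in these data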
Large screens that a line does not name were inactive. An excerpt weighted towards active compounds, which were near 27% of everything screened.

O=C(CC1CCCC1)Nc1nnc(C2CC2)s1	CYP2C19 inh 52.5
O=C(COC(=O)C1CCCN1C(=O)c1cccs1)c1ccccc1 (stereo not given)	CYP2C19 inh 88
Cc1cc(C)c2cc(CN(CC3CCCO3)S(=O)(=O)c3ccc4c(c3)OCCO4)c(=O)[nH]c2c1 (stereo not given)	CYP2C9 inh 73
Cc1cccc(NC(=O)C(C)Oc2ccccc2C)n1 (stereo not given)	CYP2C9 inh 61, CYP2C19 inh 85
CCCCn1cc(C(=O)c2cc(Br)ccc2O)cc(C#N)c1=O	CYP2C9 inh 59, CYP2C19 inh 78 (no result: Cav32 inh)
Fc1ccccc1CNc1ccc(Cl)c(Cl)c1	none (no result: Cav32 inh)
CCOC(=O)/C(C#N)=C1/C=CN(c2ccccc2)C=N1	none
O=C(NCN1CCc2ccccc2C1)c1ccccc1	CYP2C19 inh 81
C/C(=N\NC(N)=S)C12CC3CC(CC(C3)C1)C2	none
O=C1c2ccccc2C(=O)N1CCc1csc(-c2cccc(Cl)c2)n1	CYP2C19 inh 99 (no result: Cav32 inh)
COCCOC(=O)C1=C(C)NC2=C(C(=O)CC(c3cccs3)C2)C1c1ccsc1 (stereo not given)	CYP2C9 inh 60, CYP2C19 inh 58
Cc1ccc(-c2nc(CSCC(=O)N3CCCC3)c(C)o2)cc1	none
COC(=O)[C@@H]1C[C@@H]2CC[C@@H](O)C[C@@H]2N1Cc1ccc(N2CCN(C)CC2)cc1	none (no result: CYP2C19 act, CYP2C9 act, CYP2C9 inh, CYP2C19 inh)
Cc1cc(N2C(=O)C(O)=C(C(=O)c3ccco3)C2c2ccc(O)cc2)no1 (stereo not given)	none (no result: Cav32 inh)
COc1ccccc1/C=N/n1c(C)nnc1-n1nc(C)cc1C	none
CN(C)C(=O)Nc1cnc2ccccc2c1	none
COCC(C)n1c(C)cc(C(=O)CSc2ccc(NC(C)=O)cc2)c1C (stereo not given)	CYP2C19 inh 81
Cc1sc2ncn(CC(=O)NCCCC(=O)N3CCN(c4ncccn4)CC3)c(=O)c2c1C	none
CC(C)CC(=O)NC(=S)Nc1nc(-c2cccc3ccccc23)cs1	CYP2C9 inh 57.2
Cc1ccc(S(=O)(=O)N(Cc2ccc(F)cc2)Cc2ccco2)cc1	none (no result: Cav32 inh)
O=C(CCC(=O)c1cccs1)NCc1ccc(F)cc1	CYP2C19 inh 72
c1ccc(-n2nc3c(ccc4cnnc43)[nH]2)cc1	CYP2C9 inh 60
COc1ccc(CCN2C(=O)c3ccncc3C2=O)cc1OC	none
Cc1ccc(OCCn2ccc(=O)[nH]c2=O)cc1C	none
O=C(Nc1ccc(Br)c(Cl)c1)C1CC1	none
NC(=O)c1ccsc1NC(=O)COC(=O)Cc1cccc2ccccc12	CYP2C19 inh 97
COc1ccc(CCCc2nnc(SCC(=O)Nc3cc(C)ccc3C)o2)cc1	CYP2C9 inh 63
O=C(NC1CCCCCC1)C1CCCN(S(=O)(=O)c2cccs2)C1 (stereo not given)	CYP2C9 inh 77
CCOc1ccccc1CN(CCc1ccc2c(c1)OCO2)Cc1ccccn1	Cav32 inh -4.3, CYP2C9 inh 58, CYP2C19 inh 98
Cc1ccc(-n2c(C)cc(C3N=C(N)Nc4nc5ccccc5n43)c2C)c(C)c1 (stereo not given)	CYP2C9 inh 77.4, CYP2C19 inh 61.0
CCC(=O)N/N=C(\C)CC(=O)Nc1ccc2ccccc2c1	none
CCCCN(CC)C(=O)Cc1c(C(=O)O)[nH]c2ccc(Cl)cc12	CYP2C9 inh 95, CYP2C19 inh 96
COC(=O)c1cn(N(C)c2ncc(C(F)(F)F)cc2Cl)c(=O)c2ccccc12	CYP2C9 inh 100, CYP2C19 inh 98
Cc1ccc(-c2cccc(C3CC=CC4C3C(=O)N(Cc3ccccc3)C4c3ccc(C(F)(F)F)cc3)c2)cc1 (stereo not given)	none (no result: CYP2C19 act, CYP2C9 act, CYP2C9 inh, CYP2C19 inh)
CCN(CC)C(=O)C1CCCN(Cc2ccc(F)c(F)c2)C1 (stereo not given)	CYP2C19 inh 55
O=C(CCN1C(=O)c2ccccc2S1(=O)=O)Nc1ccc2c(c1)OCCO2	CYP2C9 inh 59
CCCC(=O)N1CC2(C)CN(C(=O)CCC)CC(CCC)(C1)C2=O	none
COC(=O)c1cccc(NC(=S)NCc2ccc(Cl)cc2)c1	none
Cc1ccc(CNC(=O)c2ccc(Br)o2)cc1	none
Cc1ccc(C)c(NS(=O)(=O)c2cc(C(=O)Nc3ccccc3-c3ccccc3)ccc2C)c1	CYP2C9 inh 80.5, CYP2C19 inh 53.7
CCc1nc(SCc2cccnc2)c2c(=O)n(C)c(=O)n(C)c2n1	CYP2C19 inh 94
COc1cc(-c2nnc(SC(C)C(=O)Nc3c(C)n(C)n(-c4ccccc4)c3=O)o2)cc(OC)c1OC (stereo not given)	none
CNc1nc(C)c(C(=O)OCC(=O)OC)s1	none (no result: Cav32 inh)
O=C1NCCN1C(=O)N(c1ccccc1)c1ccccc1	none
CC(C)NC(=O)CSc1nnc2sc3ccccc3n12	none
CC(C)CNC(=S)NNC(=O)c1csc2c1CCC(C)C2 (stereo not given)	CYP2C19 inh 52.2
O=C(NCc1ccccc1)C(c1ccccc1)N(Cc1cccs1)C(=O)c1cnccn1 (stereo not given)	CYP2C19 inh 62
Cc1c(C(=O)N2CCN(CCc3ccccc3)CC2)oc2ccccc12	CYP2C19 inh 73
COc1cc(/C=C(/C#N)c2nc3ccccc3[nH]2)ccc1OC(=O)c1ccco1	CYP2C9 inh 60.6
CCn1c(CNc2ccc(C)cc2)nnc1SCC(=O)NCc1ccccc1	CYP2C19 inh 78
CSC1=NC(NCCCO)c2c(sc3c2CC(C)(C)OC3)N1 (stereo not given)	none
C=CCOc1cccc(C2C(C(=O)c3ccco3)=C(O)C(=O)N2CCN2CCOCC2)c1 (stereo not given)	none
O=C(Nc1cccnc1)c1ccc(S(=O)(=O)N2CCCCCC2)cc1	CYP2C9 inh 73, CYP2C19 inh 62
CC(C)NC(=O)C1CCCN(S(=O)(=O)c2ccc(-n3cnnn3)cc2)C1 (stereo not given)	CYP2C9 inh 51
CCCCCC(=O)Nc1ccc(N2CCN(CC)CC2)c(Cl)c1	CYP2C9 inh 67
c1ccc(Cc2nc(-c3ccccn3)no2)cc1	none
COC(=O)c1ccc(NC(=S)NCCc2cccc(C)c2)cc1	CYP2C9 inh 79, CYP2C19 inh 77
COc1cc(C=C(C(C)=O)C(C)=O)ccc1O	none
CC(C)CN1C(=O)c2ccc(C(=O)Nc3ccncc3)cc2C1=O	CYP2C9 inh 97, CYP2C19 inh 98
O=C(O)CCCCCN=C1CCc2ccccc2N1	none
CN(Cc1nnc(SCC(=O)NCCc2ccccc2)n1C)S(=O)(=O)c1ccccc1	none
C/C(=N\NC(=O)c1cc(C2CC2)nc2ccccc12)c1ccc(C)s1	none
CCOC(=O)COc1ccc(S(=O)(=O)NCC2CCCO2)cc1 (stereo not given)	none (no result: CYP2C19 act, CYP2C9 act, CYP2C9 inh, CYP2C19 inh)
CCC(=O)N(Cc1cc2cc(OC)ccc2[nH]c1=O)c1cccc(C)c1	none
O=C(Cn1c(=O)sc2ccccc21)Nc1ccccc1C(=O)O	CYP2C9 inh 85
COc1ccccc1OCCNC(=O)c1ccc(S(=O)(=O)N(C)C)cc1	none
CC(=O)C1C(c2ccc(F)c(F)c2)NC(=O)NC1(O)C(F)(F)F (stereo not given)	none (no result: CYP2C19 act, CYP2C9 act, CYP2C9 inh, CYP2C19 inh)
CCN1C(=O)c2ccccc2S(=O)c2ccc(C(=O)NCCCN3CCCC3=O)cc21 (stereo not given)	none
